# Measurements published in ChEMBL document CHEMBL3988442, “University of Dundee, Small-Polar-MMV Screening Library” (2021).
# In all, about 38,000 compounds went through this assay and about 1,200 (3.2%) showed an effect of 50% or more. The median lay at about -58%. The sample holds strong results, similar compounds and a random draw of the others, so the mix is not that of the screen.
# Test system: Plasmodium falciparum
# Assay: Calibr Malaria Delayed Death Assay SOP
# Format: functional, organism-based
# Set-up: scale not given: in the data most compounds retested in dose-response had high values
# Conditions: concentration 4.99e-06 (unit not given; other assays of the set use mol/L)
row,Compound,Percent Effect [%]
1,CN(C)c1ccc(C(=O)N2CCCC2c2cnn(C)c2)cn1 (centres undefined),-130.6
2,Cc1ccc(SC2CCCC2)c(C(=O)NCc2n[nH]c(=O)[nH]2)c1,-25.99
3,CN1CCN(C[C@@H]2OC[C@H]3CN(Cc4ccsc4)CC[C@H]32)CC1.O=C(O)C(F)(F)F.O=C(O)C(F)(F)F.O=C(O)C(F)(F)F,7.397
4,COc1cccc([C@@H]2CCN(Cc3[nH]nc(C)c3Cl)C[C@H]2O)c1,-13.94
5,COc1ccc(-c2nc3c([nH]2)CCCNC3=O)cc1OC,-190.2
6,CN1CCCC1c1ccc(C(=O)Nc2c3c(nn2C)CCC3)s1 (centres undefined),-68.39
7,Cc1noc(C)c1CN1CCO[C@H]2CN(Cc3ccc(F)cc3)C[C@H]21.O=C(O)C(F)(F)F.O=C(O)C(F)(F)F,54.02
8,O=C(O)C(F)(F)F.c1cncc(CN2C[C@H]3CCC[C@@H](CNc4cnccn4)[C@H]3C2)c1,-3.57
9,Cc1nc(C)n(CC2CCCN(Cc3noc(C)n3)C2)n1 (centres undefined),-83.37
10,Cc1ccc(S(=O)(=O)N2CCN(C)C3(CCC(=O)N(C)CC3)C2)s1 (centres undefined),-170.6
11,CN1CCn2c(-c3ccccc3)cnc2C12CCN(CC1CC1)CC2.O=C(O)C(F)(F)F.O=C(O)C(F)(F)F.O=C(O)C(F)(F)F,80.28
12,Cc1noc(C)c1C(=O)NCC(c1ccsc1)N(C)C (centres undefined),-8.165
13,CCn1ccnc1CN1CCCC(CO)(CCCc2ccccc2)C1 (centres undefined),5.561
14,Cc1ccc(CNCc2nccn2C)c(OCC2CC2)c1,-19.72
15,COc1ccc(S(=O)(=O)N2C[C@@H]3CN(C)CCO[C@@H]3C2)cc1,58.7
16,C[C@]1(O)CN(CC(=O)N2CCCC2)CC[C@@H]1Oc1cccc(F)c1,21.38
17,Cc1ccc(CN(C)C(=O)CN2CCc3ccccc3C2)o1,-48.11
18,Cc1cc(C(=O)N2CCCC(c3cc(C(F)(F)F)[nH]n3)C2)[nH]n1 (centres undefined),-117
19,CCN1CCN(C2CCN(Cc3nnc(C4CC4)o3)CC2)C1=O,-106.8
20,CCC1(CC)CC(=O)N(CC(O)c2cccc(F)c2)C1=O (centres undefined),-47.43
21,CCN1CCN(C2CCN(Cc3nnc(C(C)C)o3)CC2)C1=O,-127.6
22,CCN(CC)c1ncnc2c1CCN(c1ccc(C)nn1)CC2,-148.5
23,CN(C)CC(=O)N1CCC2(CC1)Cc1ccccc1CN(C)C2=O.O=C(O)C(F)(F)F,-24.83
24,Cc1cc(I)c2c(c1)C(=O)C(CN1CCCC1)(CN1CCCC1)CO2,-91.39
25,CN(C)c1ncc2c(n1)CN(C1CCSCC1)C2=O,-103.3
26,COc1cccc([C@@H]2CCN(Cc3c[nH]c(C)n3)C[C@H]2O)c1,-37.12

row,Compound,Percent Effect [%]
1,COc1cccc(CNCCc2cccc(C(N)=O)c2)c1,-12.09
2,CCCOc1cc(Cl)c(CN2CCNC(C(=O)NC3CC3)C2)cc1OC (centres undefined),74.72
3,CC(C)Oc1ccccc1NC(=O)N1CCC(n2cncn2)CC1,-58.88
4,Cc1noc(C)c1CN1CC[C@H]2OCC[C@@]2(C(=O)NCC2CC2)C1.O=C(O)C(F)(F)F,-150.6
5,Cc1cccc(NC(=O)N2CCn3cnc(COCC4CC4)c3C2)c1,-185.1
6,C=C(C)CN(CC)C(=O)c1cc(F)ccc1N1CCN(C)CC1,-6.643
7,Cn1cc(-c2nc(CN3CCc4c(ncn4C4CC4)C3)cs2)cn1,-33.38
8,[O-][S+](CCN1CCc2[nH]nc(C(F)(F)F)c2C1)c1ccccc1 (centres undefined),-19.45
9,CCOCCC(=O)Nc1ccnn1-c1ccc(Cl)cc1,-25.55
10,COc1cc(CN2CCCC2c2cccc(F)c2)cc(OC)c1OC (centres undefined),25.35
11,CN1CCN(c2nccc(-c3cncnc3C3CCCCC3)n2)CC1,60.54
12,Cc1nccn1-c1ccc(C(C)NCc2ncc[nH]2)cc1 (centres undefined),-35.75
13,COc1ccc(F)cc1CN1CCC(O)(CN2CCCCC2)C1 (centres undefined),69.8
14,CCN1CCN(S(=O)(=O)c2cc(C)c(Cl)cc2Cl)CC1,62.85
15,Cc1cnn(CC2CCCN2Cc2nc3ccccc3nc2C)c1 (centres undefined),-94.42
16,CCC(=O)NC(c1cccnc1)c1cc(C)ccc1C (centres undefined),-105.8
17,NC(=O)C(CNC(=O)Cc1ccsc1)Cc1ccc(F)cc1 (centres undefined),-150.5
18,COc1ccc(NC(=O)Nc2cnc(N3CCN(C)CC3)nc2)cc1Cl,87.5
19,FC(F)(F)c1ccnc(N2CCC(c3nccn3CC3CC3)CC2)n1,-11.94
20,CCN(CC)S(=O)(=O)c1ccc(C(=O)NC(C)(C)C)cc1,-100.9
21,Cc1nc2cc(NCc3cnn(C)c3)ccc2n1C,-142.2
22,Cn1nc(CN2CCCC2)c2c1CN(CC1CC1)CC2.O=C(O)C(F)(F)F.O=C(O)C(F)(F)F,-21.27
23,N#CC1(C(=O)N2CCOC(c3ccc(F)cc3)C2)CCCC1 (centres undefined),-26.56
24,Fc1cnc(N2CC3(CCN(Cc4ccsc4)C3)C2)nc1.O=C(O)C(F)(F)F,-1.441
25,CN(C)CCN1CCN(Cc2ccco2)Cc2cccnc21.O=C(O)C(F)(F)F.O=C(O)C(F)(F)F.O=C(O)C(F)(F)F,11.84
26,O=C(NCC(O)C1CC1)Nc1cnn(Cc2ccccc2)c1 (centres undefined),-47.94

row,Compound,Percent Effect [%]
1,CC(C)(C)OC(=O)N1CCCN(Cc2ccon2)c2ccccc21,84.05
2,CC(c1nc(C(C)(C)C)no1)S(=O)(=O)CC(=O)N(C)C (centres undefined),-171.7
3,O=C(O)C(F)(F)F.O=S(=O)(C1CC1)N1CCc2ncnc(N3CCCC3)c2CC1,-107.1
4,Cc1ccc(CN2CCC3(CC2)CCN(Cc2ccco2)CC3)cc1.O=C(O)C(F)(F)F.O=C(O)C(F)(F)F,91.42
5,O=C(CCN1CCCC1c1cccc(F)c1)N1CCc2sccc2C1 (centres undefined),40.53
6,CC(=O)N1CCCN(C(=O)c2cnn(C(C)(C)C)c2C)CC1,-71.74
7,O=C(c1ccoc1)N1CC[C@H]2C[C@@H](c3nnc(C4CC4)o3)O[C@@H]2C1,-57.61
8,NCCc1nc(N(Cc2nccs2)C2CC2)c2ccccc2n1,-61.5
9,CC(C)Nc1nc2c(s1)C(=O)CN(C(=O)NCc1ccccc1)C2,-132.7
10,CC(C)CNC(=O)N1C[C@H]2C[C@H](C(=O)NCc3ccccc3)[C@@H](C1)O2,-25.06
11,Cc1ccc(OCCC(=O)N2CCOCC2c2ncon2)cc1C (centres undefined),-113.3
12,CC(NCc1ccc(OCC(N)=O)cc1)c1ccc2c(c1)CCCC2 (centres undefined),72.97
13,CCC(=O)N1CCC2(C=C(C(=O)N(C)C)c3ccccc32)CC1,-96.59
14,CN(Cc1cnn(C)c1)C(=O)CCc1ccc2c(c1)OCO2,-45.89
15,O=C(O)c1cc(/C=C/c2ccccc2)ncn1,-169
16,CN1CCN(C[C@H]2OC[C@@H]3CCN(Cc4ccsc4)C[C@@H]32)CC1,77.67
17,COCc1ncc(CN(CCN(C)C)Cc2ccc(C)s2)cn1,1.94
18,CC1c2ncc(CNC(=O)C3CC3)n2CCN1Cc1ccccn1.O=C(O)C(F)(F)F.O=C(O)C(F)(F)F (centres undefined),-38.32
19,OC(CN1CCN(CC2CCCCC2)CC1)c1ccccc1 (centres undefined),2.939
20,COCC(O)CN1CCC(=O)N(CC(=O)C(C)(C)C)Cc2ccccc21 (centres undefined),3.723
21,O=C(NCCn1cccc1)c1c(O)cc(F)cc1F,-181.2
22,Cc1cnn(CC2CCCCN2Cc2ncc(C(C)(C)C)o2)c1 (centres undefined),9.696
23,Cl.NC(CC1CCCCC1)c1ccccc1 (centres undefined),55.85
24,CS(=O)(=O)c1ccc(CN2CCCCC2c2cccc(F)c2)cc1 (centres undefined),-43.63
25,CN(CC1CCN(CCO)CC1)CC(O)c1ccc(F)cc1 (centres undefined),68.91
26,Cc1ccc(OCCC(=O)N2CCCC(n3nc(C)nc3C)C2)cc1 (centres undefined),0.003662

row,Compound,Percent Effect [%]
1,COc1ccc(-c2nonc2N)cc1,-30.35
2,CCc1cnc(N)nc1NC(C)c1ccc(C)c(C)c1 (centres undefined),72.97
3,CC(C)Nc1ncnc2c1CCN(C(=O)NCc1cccc(F)c1)CC2,-3.86
4,CCOC(=O)CNC(=O)N1CCc2onc(-c3ccc(Cl)cc3)c2C1,-35.73
5,COc1cccc(C(=O)N2CCCC(CNS(C)(=O)=O)C2)c1 (centres undefined),-46.69
6,CN(C)C1(CNC(=O)c2c(O)cc(Cl)cc2Cl)CCOCC1,-157.7
7,Cc1cc(C)n(CC(C)NCCn2nc(C)c(Cl)c2C)n1 (centres undefined),-54.04
8,O=C(c1ccc2[nH]c(=O)[nH]c2c1)N1CCC(Nc2cccnn2)CC1,-46.87
9,C[C@H]1C[C@@H]2CCN(C(=O)c3cnccn3)C[C@H]2O1,-123.8
10,COc1c(C)cnc(CN2CCC(N(C)C(C)C(N)=O)CC2)c1C (centres undefined),77.51
11,O=C(NC1CCN(CC2CC2)C1)c1ccc(C(=O)c2cc[nH]c2)cc1 (centres undefined),-13.77
12,c1cnc2ccc(C[C@@H]3CC[C@H](CN4CCCOCC4)O3)cc2c1,56.67
13,CNc1oc(-c2ccc(S(=O)(=O)N(C)C)o2)nc1C#N,-61.71
14,O=C(O)C1CCN(C(=O)CCn2ccc3cc(Br)ccc32)CC1,-107.6
15,O=C(CCCn1cnc2ccccc2c1=O)Nc1nc[nH]n1,-6.042
16,CCN1C[C@H]2[C@@H](C1)N(S(=O)(=O)c1ccccc1F)CC[C@H]2OC.O=C(O)C(F)(F)F,45.85
17,CN(C(=O)CN1CCCC1Cc1ccccc1)c1ccccc1 (centres undefined),20.57
18,CSCC(=O)NCc1cc(Br)ccc1OC(F)F,-97.53
19,CC(C)[C@@H]1CN(CCCOc2ccc(F)cc2)C[C@H]1NS(C)(=O)=O,53.48
20,Cn1nc(C(=O)N2CCCC2)c(F)c1NC(=O)Cc1ccccc1,-43.72
21,COc1c(CNC2CCCOc3ccccc32)c(C)nn1C (centres undefined),-45.12
22,Cc1nc(CNCC(C)c2nc3ccccc3o2)cs1 (centres undefined),-114.5
23,CCS(=O)(=O)N1CCC2(CCN(C(=O)c3cccs3)CC2)CC1,-4.516
24,CC(C(=O)NN1CCOCC1)n1nc(C(F)(F)F)c(Cl)c1C1CC1 (centres undefined),-94.38
25,Cc1csc(C(=O)NCCn2nc(-n3cncn3)ccc2=O)c1,-119.2
26,CN(C)C(=O)CO[C@H]1CN(Cc2ccoc2)[C@@H]2COC[C@H]12.O=C(O)C(F)(F)F,-8.838
